Assay results taken from the supplement of paper PMC6805474.

How the values were obtained:
[1] = system: Schistosoma mansoni schistosomula (NMRI); experiment: phenotypic severity score (0-4); higher = more antischistosomal effect, active = 2 or more; settings: 10 µM
[2] = system: Schistosoma mansoni schistosomula (Liberian); experiment: drug effect (1 - score/DMSO control score) (fraction); higher = more antischistosomal effect, active = 0.5 or more; extreme values may be limits of the assay; settings: 10 µM
Method in brief: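 Schistosomula of the Liberian strain of Schistosoma mansoni were mechanically transformed from cercariae, pre-incubated for at least 12 h, and placed at 50 per well in flat-bottom 96-well plates with Medium 199 containing 5% FCS. Compounds were tested in duplicate at 10 µM at 37 °C and 5% CO2, alongside wells holding 0.1% DMSO. Parasites were scored visually at 10× after 24, 48 and 72 h on a quarter-point scale running from 3 (normal) to 0 (dead). Drug effect came from the mean test-well score relative to the mean DMSO-well score, with negative values set to zero and plates accepted only when the DMSO wells averaged at least 2.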
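Throughout, for phenotypic severity score (0-4): visual microscopic scoring of shape, motility and density changes versus 0.5% DMSO solvent controls, one point per descriptor, degeneracy or death scored 4, mean of duplicate wells.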

CC1(C)OB(O)c2ccc(C3=NOC(c4cc(Cl)c(F)c(Cl)c4)(C(F)(F)F)C3)cc21 (centres undefined)
active: phenotypic severity score ([1]; 24 h) 2 | drug effect ([2]; 24 h) 1 | drug effect ([2]; 48 h) 1 | drug effect ([2]; 72 h) 1
inactive: phenotypic severity score ([1]; 48 h) 0 | phenotypic severity score ([1]; 72 h) 1

CC1COC(Cn2cncn2)(c2ccc(Oc3ccc(Cl)cc3)cc2Cl)O1 (centres undefined)
inactive: phenotypic severity score ([1]; 48 h) 1 | drug effect ([2]; 24 h) 0.136 | drug effect ([2]; 48 h) 0.25 | drug effect ([2]; 72 h) 0.0727
active: phenotypic severity score ([1]; 24 h) 2 | phenotypic severity score ([1]; 72 h) 2

CO/N=C(\C(=O)OC)c1ccccc1CO/N=C(\C)c1cccc(C(F)(F)F)c1
inactive: phenotypic severity score ([1]; 24 h) 1 | phenotypic severity score ([1]; 48 h) 0 | phenotypic severity score ([1]; 72 h) 0 | drug effect ([2]; 24 h) 0.05 | drug effect ([2]; 48 h) 0.027 | drug effect ([2]; 72 h) 0.152

O=C1O[C@@H](CO)CN1c1cc(F)c(C2=CCN(Cc3ccccc3)CC2)c(F)c1
inactive: phenotypic severity score ([1]; 24 h) 0 | phenotypic severity score ([1]; 48 h) 0 | drug effect ([2]; 24 h) 0.05 | drug effect ([2]; 48 h) 0.111 | drug effect ([2]; 72 h) 0.188
active: phenotypic severity score ([1]; 72 h) 2

CC(C)(C)C(O)C(Oc1ccc(-c2ccccc2)cc1)n1cncn1 (centres undefined)
inactive: phenotypic severity score ([1]; 24 h) 1 | phenotypic severity score ([1]; 48 h) 0 | phenotypic severity score ([1]; 72 h) 0 | drug effect ([2]; 24 h) 0.0909 | drug effect ([2]; 48 h) 0.15 | drug effect ([2]; 72 h) 0.127

Nc1c2c(nc3sc4c(c13)CCCC4)CCCC2
active: phenotypic severity score ([1]; 24 h) 4 | phenotypic severity score ([1]; 48 h) 4 | phenotypic severity score ([1]; 72 h) 4 | drug effect ([2]; 24 h) 0.545 | drug effect ([2]; 48 h) 0.8 | drug effect ([2]; 72 h) 0.564

Cc1nn(Cc2ccccc2)c(Cl)c1C(=O)NC1CCCCCC1
inactive: phenotypic severity score ([1]; 48 h) 0 | phenotypic severity score ([1]; 72 h) 0 | drug effect ([2]; 24 h) 0.0455 | drug effect ([2]; 48 h) 0.05 | drug effect ([2]; 72 h) 0.0727
active: phenotypic severity score ([1]; 24 h) 2

Cc1cc(C2=NOC(c3cc(Cl)c(F)c(Cl)c3)(C(F)(F)F)C2)ccc1C(=O)NCc1ccc2c(c1)C(C)(C)OB2O (centres undefined)
inactive: phenotypic severity score ([1]; 24 h) 0 | phenotypic severity score ([1]; 48 h) 0 | phenotypic severity score ([1]; 72 h) 0 | drug effect ([2]; 24 h) 0.2 | drug effect ([2]; 48 h) 0.135 | drug effect ([2]; 72 h) 0.167

CO[C@@H]1CN(c2ccc(C#CC3(O)CN4CCC3CC4)c(Cc3ccccc3)n2)C[C@H]1O (some centres undefined)
inactive: phenotypic severity score ([1]; 24 h) 0 | phenotypic severity score ([1]; 48 h) 0 | phenotypic severity score ([1]; 72 h) 0 | drug effect ([2]; 24 h) < 0 | drug effect ([2]; 48 h) < 0 | drug effect ([2]; 72 h) 0.111

Cc1cccc(C(=O)Nc2ccnc(N(C)C3CCN(CC(C)C)CC3)c2)c1
inactive: phenotypic severity score ([1]; 24 h) 0 | phenotypic severity score ([1]; 48 h) 0 | phenotypic severity score ([1]; 72 h) 0 | drug effect ([2]; 24 h) 0.1 | drug effect ([2]; 48 h) 0.243 | drug effect ([2]; 72 h) 0.212

CO/C=C(/C(=O)OC)c1ccccc1Oc1cc(Oc2ccccc2C#N)ncn1
inactive: phenotypic severity score ([1]; 24 h) 0 | phenotypic severity score ([1]; 48 h) 0 | phenotypic severity score ([1]; 72 h) 0 | drug effect ([2]; 24 h) 0.05 | drug effect ([2]; 48 h) 0.027 | drug effect ([2]; 72 h) 0.111

Cc1nn(C)c(C)c1NS(=O)(=O)c1c(Cl)cc(-c2ccnc(N3CCNCC3)c2)cc1Cl
inactive: phenotypic severity score ([1]; 24 h) 0 | phenotypic severity score ([1]; 48 h) 0 | phenotypic severity score ([1]; 72 h) 0 | drug effect ([2]; 24 h) 0.15 | drug effect ([2]; 48 h) 0.0811 | drug effect ([2]; 72 h) 0.152

O=C1O[C@@H](COc2ccon2)CN1c1cc(F)c(C2=CCN(Cc3ccccc3)CC2)c(F)c1
inactive: phenotypic severity score ([1]; 24 h) 0 | phenotypic severity score ([1]; 48 h) 0 | phenotypic severity score ([1]; 72 h) 0 | drug effect ([2]; 24 h) 0.1 | drug effect ([2]; 48 h) 0.167 | drug effect ([2]; 72 h) 0.25

CCc1nn(C)c(C(=O)NCc2ccc(Oc3ccc(C)cc3)cc2)c1Cl
inactive: phenotypic severity score ([1]; 24 h) 1 | phenotypic severity score ([1]; 48 h) 1 | drug effect ([2]; 24 h) 0.364 | drug effect ([2]; 72 h) 0.455
active: phenotypic severity score ([1]; 72 h) 2 | drug effect ([2]; 48 h) 0.55
